# Measured values as given in the supplement of paper PMC4022240.
# ± gives the standard deviation.
# T1: HaloTag-ATRX ADD domain (163-292)
# T1 chain: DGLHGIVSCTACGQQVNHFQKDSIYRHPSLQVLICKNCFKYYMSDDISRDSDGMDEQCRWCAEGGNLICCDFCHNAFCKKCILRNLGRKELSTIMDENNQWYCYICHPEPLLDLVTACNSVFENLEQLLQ
# B1: H4 1-13 S G R G Kac G G Kac G L G Kac G (peptide)
# chain: SGRGKGGKGLGKG
# B2: H4 1-13 Sph G R G Kac G G K G L G K G (peptide)
# chain: SGRGKGGKGLGKG
# B3: H3 112-124 I H A K R V T I M P Kme3 D I (peptide)
# chain: IHAKRVTIMPKDI
# B4: H3 112-124 I H A K Rcit V T I M P K D I (peptide)
# chain: IHAKRVTIMPKDI
# B5: H4 1-13 S G R G K G G K G L G Kac G (peptide)
# chain: SGRGKGGKGLGKG
# B6: H3 112-124 I H A K Rme2a V T I M P K D I (peptide)
# chain: IHAKRVTIMPKDI
# B7: H4 1-13 S G R G K G G Kac G L G Kac G (peptide)
# chain: SGRGKGGKGLGKG
# B8: H4 1-13 S G Rcit G K G G K G L G K G (peptide)
# chain: SGRGKGGKGLGKG
# B9: H4 1-13 S G R G Kac G G K G L G K G (peptide)
# chain: SGRGKGGKGLGKG
# B10: H4 1-13 S G Rme2s G K G G K G L G K G (peptide)
# chain: SGRGKGGKGLGKG
# How the values were obtained:
# Test in all cases: peptide microarray binding signal (635 nm), min-max normalized on array (fraction of array maximum); higher = stronger binding
# [1] = molecular target: T1, HaloTag-ATRX ADD domain (163-292)
# In short: (§1)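 Binding signal is the mean intensity of triplicate spots, min-max scaled within each library. Histone 13-mer peptide–cellulose conjugates were spotted in triplicate on nitrocellulose with a Cy3 tracer and blocked overnight at 4°C. Probing lasted 1 h at 4°C, either with biotin-labelled HaloTag reader fusions (10 nM to 1 μM) and streptavidin-Alexa Fluor 647 or with rabbit histone antibodies (1:10,000 to 1:2,000) and anti-rabbit Alexa 647. An Axon GenePix 4000B read signal at 635 nm and misprints at 532 nm.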
# [2] = molecular target: HaloTag-ING2 PHD (mouse Ing2 200-280)
# In short: as §1
# [3] = molecular target: anti-H3K4me3 antibody ab8580
# In short: as §1
# [4] = molecular target: anti-H3K9me3 antibody ab8898
# In short: as §1
# [5] = peptide region: H4 1-13, peptide modifications: H4K5ac H4K8ac H4K12ac, binder concentration: 1:2,000 dilution
# [6] = peptide region: H4 1-13, peptide modifications: H4K5ac H4K8ac H4K12ac, binder concentration: 1:10,000 dilution
# [7] = peptide region: H4 1-13, peptide modifications: H4S1ph H4K5ac, binder concentration: 1:2,000 dilution
# [8] = peptide region: H4 1-13, peptide modifications: H4S1ph H4K5ac, binder concentration: 1:10,000 dilution
# [9] = peptide region: H3 112-124, peptide modifications: H3K122me3, binder concentration: 1:2,000 dilution
# [10] = peptide region: H3 112-124, peptide modifications: H3K122me3, binder concentration: 1:10,000 dilution
# [11] = peptide region: H3 112-124, peptide modifications: H3R116cit, binder concentration: 1:2,000 dilution
# [12] = peptide region: H3 112-124, peptide modifications: H3R116cit, binder concentration: 1:10,000 dilution
# [13] = peptide region: H4 1-13, peptide modifications: H4K12ac, binder concentration: 1:2,000 dilution
# [14] = peptide region: H4 1-13, peptide modifications: H4K12ac, binder concentration: 1:10,000 dilution
# [15] = peptide region: H3 112-124, peptide modifications: H3R116me2a, binder concentration: 1:2,000 dilution
# [16] = peptide region: H3 112-124, peptide modifications: H3R116me2a, binder concentration: 1:10,000 dilution
# [17] = peptide region: H4 1-13, peptide modifications: H4K8ac H4K12ac, binder concentration: 1:2,000 dilution
# [18] = peptide region: H4 1-13, peptide modifications: H4K8ac H4K12ac, binder concentration: 1:10,000 dilution
# [19] = peptide region: H4 1-13, peptide modifications: H4R3cit, binder concentration: 1:2,000 dilution
# [20] = peptide region: H4 1-13, peptide modifications: H4R3cit, binder concentration: 1:10,000 dilution
# [21] = peptide region: H4 1-13, peptide modifications: H4K5ac, binder concentration: 1:2,000 dilution
# [22] = peptide region: H4 1-13, peptide modifications: H4K5ac, binder concentration: 1:10,000 dilution
# [23] = peptide region: H4 1-13, peptide modifications: H4R3me2s, binder concentration: 1:2,000 dilution
# [24] = peptide region: H4 1-13, peptide modifications: H4R3me2s, binder concentration: 1:10,000 dilution
binder,measurement,setting,value
B1,peptide microarray binding signal,"[1]; peptide region: H4 1-13, peptide modifications: H4K5ac H4K8ac H4K12ac, binder concentration: 50 nM",0.00417 ± 0.00038
same,peptide microarray binding signal,"[1]; peptide region: H4 1-13, peptide modifications: H4K5ac H4K8ac H4K12ac, binder concentration: 500 nM",0.00538 ± 0.00043
same,peptide microarray binding signal,"[2]; peptide region: H4 1-13, peptide modifications: H4K5ac H4K8ac H4K12ac, binder concentration: 10 nM",0.00418 ± 0.00011
same,peptide microarray binding signal,"[2]; peptide region: H4 1-13, peptide modifications: H4K5ac H4K8ac H4K12ac, binder concentration: 100 nM",0.00645 ± 0.00041
same,peptide microarray binding signal,[3]; [5],0.00128 ± 0.00011
same,peptide microarray binding signal,[3]; [6],0.001541 ± 1.5e-05
same,peptide microarray binding signal,[4]; [5],0.000695 ± 4.8e-05
same,peptide microarray binding signal,[4]; [6],0.001441 ± 1.4e-05
B2,peptide microarray binding signal,"[1]; peptide region: H4 1-13, peptide modifications: H4S1ph H4K5ac, binder concentration: 50 nM",0.00348 ± 3.8e-05
same,peptide microarray binding signal,"[1]; peptide region: H4 1-13, peptide modifications: H4S1ph H4K5ac, binder concentration: 500 nM",0.0117 ± 0.00091
same,peptide microarray binding signal,"[2]; peptide region: H4 1-13, peptide modifications: H4S1ph H4K5ac, binder concentration: 10 nM",0.001373 ± 8.3e-06
same,peptide microarray binding signal,"[2]; peptide region: H4 1-13, peptide modifications: H4S1ph H4K5ac, binder concentration: 100 nM",0.00269 ± 6.7e-05
same,peptide microarray binding signal,[3]; [7],0.000208 ± 2.2e-06
same,peptide microarray binding signal,[3]; [8],0.000856 ± 8.9e-06
same,peptide microarray binding signal,[4]; [7],0.000362 ± 6.3e-06
same,peptide microarray binding signal,[4]; [8],0.000692 ± 7.3e-06
B3,peptide microarray binding signal,"[1]; peptide region: H3 112-124, peptide modifications: H3K122me3, binder concentration: 50 nM",0.00423 ± 4.3e-05
same,peptide microarray binding signal,"[1]; peptide region: H3 112-124, peptide modifications: H3K122me3, binder concentration: 500 nM",0.0122 ± 0.00089
same,peptide microarray binding signal,"[2]; peptide region: H3 112-124, peptide modifications: H3K122me3, binder concentration: 10 nM",0.00489 ± 0.00015
same,peptide microarray binding signal,"[2]; peptide region: H3 112-124, peptide modifications: H3K122me3, binder concentration: 100 nM",0.0106 ± 0.00081
same,peptide microarray binding signal,[3]; [9],0.000868 ± 3.3e-05
same,peptide microarray binding signal,[3]; [10],0.00126 ± 7.5e-05
same,peptide microarray binding signal,[4]; [9],0.0125 ± 0.002
same,peptide microarray binding signal,[4]; [10],0.00381 ± 0.00041
B4,peptide microarray binding signal,"[1]; peptide region: H3 112-124, peptide modifications: H3R116cit, binder concentration: 50 nM",0.00583 ± 8.8e-05
same,peptide microarray binding signal,"[1]; peptide region: H3 112-124, peptide modifications: H3R116cit, binder concentration: 500 nM",0.0207 ± 0.0059
same,peptide microarray binding signal,"[2]; peptide region: H3 112-124, peptide modifications: H3R116cit, binder concentration: 10 nM",0.00895 ± 0.0012
same,peptide microarray binding signal,"[2]; peptide region: H3 112-124, peptide modifications: H3R116cit, binder concentration: 100 nM",0.00992 ± 0.0023
same,peptide microarray binding signal,[3]; [11],0.00451 ± 0.0016
same,peptide microarray binding signal,[3]; [12],0.00359 ± 0.00055
same,peptide microarray binding signal,[4]; [11],0.00177 ± 0.00034
same,peptide microarray binding signal,[4]; [12],0.00179 ± 8.5e-05
B5,peptide microarray binding signal,"[1]; peptide region: H4 1-13, peptide modifications: H4K12ac, binder concentration: 50 nM",0.00238 ± 2.8e-05
same,peptide microarray binding signal,"[1]; peptide region: H4 1-13, peptide modifications: H4K12ac, binder concentration: 500 nM",0.00652 ± 0.001
same,peptide microarray binding signal,"[2]; peptide region: H4 1-13, peptide modifications: H4K12ac, binder concentration: 10 nM",0.00251 ± 0.00023
same,peptide microarray binding signal,"[2]; peptide region: H4 1-13, peptide modifications: H4K12ac, binder concentration: 100 nM",0.0056 ± 0.00073
same,peptide microarray binding signal,[3]; [13],0.000302 ± 1.7e-05
same,peptide microarray binding signal,[3]; [14],0.000799 ± 3.3e-05
same,peptide microarray binding signal,[4]; [13],0.000121 ± 8.7e-06
same,peptide microarray binding signal,[4]; [14],0.000577 ± 6.2e-06
B6,peptide microarray binding signal,"[1]; peptide region: H3 112-124, peptide modifications: H3R116me2a, binder concentration: 50 nM",0.00257 ± 3e-05
same,peptide microarray binding signal,"[1]; peptide region: H3 112-124, peptide modifications: H3R116me2a, binder concentration: 500 nM",0.00719 ± 0.00024
same,peptide microarray binding signal,"[2]; peptide region: H3 112-124, peptide modifications: H3R116me2a, binder concentration: 10 nM",0.00322 ± 3.5e-05
same,peptide microarray binding signal,"[2]; peptide region: H3 112-124, peptide modifications: H3R116me2a, binder concentration: 100 nM",0.007583 ± 5.2e-05
same,peptide microarray binding signal,[3]; [15],0.000396 ± 1.8e-05
same,peptide microarray binding signal,[3]; [16],0.000514 ± 1.1e-05
same,peptide microarray binding signal,[4]; [15],0.00154 ± 0.0003
same,peptide microarray binding signal,[4]; [16],0.00098
B7,peptide microarray binding signal,"[1]; peptide region: H4 1-13, peptide modifications: H4K8ac H4K12ac, binder concentration: 50 nM",0.00188 ± 7.5e-05
same,peptide microarray binding signal,"[1]; peptide region: H4 1-13, peptide modifications: H4K8ac H4K12ac, binder concentration: 500 nM",0.00533 ± 0.00034
same,peptide microarray binding signal,"[2]; peptide region: H4 1-13, peptide modifications: H4K8ac H4K12ac, binder concentration: 10 nM",0.00179 ± 0.0001
same,peptide microarray binding signal,"[2]; peptide region: H4 1-13, peptide modifications: H4K8ac H4K12ac, binder concentration: 100 nM",0.00255 ± 6.4e-05
same,peptide microarray binding signal,[3]; [17],0.00017 ± 6.4e-06
same,peptide microarray binding signal,[3]; [18],0.000799 ± 1.7e-05
same,peptide microarray binding signal,[4]; [17],0.000438 ± 8.5e-06
same,peptide microarray binding signal,[4]; [18],0.000577 ± 1.2e-05
B8,peptide microarray binding signal,"[1]; peptide region: H4 1-13, peptide modifications: H4R3cit, binder concentration: 50 nM",0.00524 ± 0.00048
same,peptide microarray binding signal,"[1]; peptide region: H4 1-13, peptide modifications: H4R3cit, binder concentration: 500 nM",0.0149 ± 0.00041
same,peptide microarray binding signal,"[2]; peptide region: H4 1-13, peptide modifications: H4R3cit, binder concentration: 10 nM",0.00209 ± 0.00016
same,peptide microarray binding signal,"[2]; peptide region: H4 1-13, peptide modifications: H4R3cit, binder concentration: 100 nM",0.00468 ± 0.00014
same,peptide microarray binding signal,[3]; [19],0.00104 ± 0.00043
same,peptide microarray binding signal,[3]; [20],0.001997 ± 1.8e-05
same,peptide microarray binding signal,[4]; [19],0.00199 ± 3.7e-05
same,peptide microarray binding signal,[4]; [20],0.00161 ± 4.1e-05
B9,peptide microarray binding signal,"[1]; peptide region: H4 1-13, peptide modifications: H4K5ac, binder concentration: 50 nM",0.00201 ± 2.4e-05
same,peptide microarray binding signal,"[1]; peptide region: H4 1-13, peptide modifications: H4K5ac, binder concentration: 500 nM",0.00524 ± 0.00032
same,peptide microarray binding signal,"[2]; peptide region: H4 1-13, peptide modifications: H4K5ac, binder concentration: 10 nM",0.00197 ± 5.8e-05
same,peptide microarray binding signal,"[2]; peptide region: H4 1-13, peptide modifications: H4K5ac, binder concentration: 100 nM",0.00659 ± 0.00054
same,peptide microarray binding signal,[3]; [21],0.000585 ± 1.1e-05
same,peptide microarray binding signal,[3]; [22],0.000571 ± 1.1e-05
same,peptide microarray binding signal,[4]; [21],0.000302 ± 1.2e-05
same,peptide microarray binding signal,[4]; [22],0.000404 ± 4.4e-06
B10,peptide microarray binding signal,"[1]; peptide region: H4 1-13, peptide modifications: H4R3me2s, binder concentration: 50 nM",0.00304 ± 5.1e-05
same,peptide microarray binding signal,"[1]; peptide region: H4 1-13, peptide modifications: H4R3me2s, binder concentration: 500 nM",0.0107 ± 0.0019
same,peptide microarray binding signal,"[2]; peptide region: H4 1-13, peptide modifications: H4R3me2s, binder concentration: 10 nM",0.00161 ± 0.00016
same,peptide microarray binding signal,"[2]; peptide region: H4 1-13, peptide modifications: H4R3me2s, binder concentration: 100 nM",0.00468 ± 0.0011
same,peptide microarray binding signal,[3]; [23],0.000227 ± 2.2e-05
same,peptide microarray binding signal,[3]; [24],0.00097 ± 4.3e-05
same,peptide microarray binding signal,[4]; [23],0.000317 ± 3.5e-05
same,peptide microarray binding signal,[4]; [24],0.000461
